# Measured values published in PubChem BioAssay AID868 (SRMLSC, 2007).
# Out of some 190,000 compounds screened, about 3,500 (1.8%) were called active. The sample as a whole holds a higher share of actives than the screen did. Unmarked numbers belong to inactive results.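 The calls were made as follows: active = inhibition above a set limit, 3 SD over mean compound inhibition (cut at about 8.4% in these data); inactive = the rest.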
# Test: inhibitors of the yeast RAM network, primary screen, dse1pr::URA3 reporter, 5-FOA selection (AID 868);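 also: 0% = DMSO-only wells with no growth and 100% = 10 µM 1-NA-PP1 full growth; inhibition rescues growth on 5-FOA so higher OD means more RAM inhibition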
# Conditions: S. cerevisiae dse1pr::URA3 reporter, 5-FOA growth OD615, 2 d; at 50 µM; hits give high values; analog-sensitive cbk1-as2 kinase mutant strain
row,SMILES,inhibition
1,O=C(O)/C=C/c1cn(Cc2ccccc2)nc1-c1cccs1,4%
2,O=[N+]([O-])c1cccc(Nc2c3ccccc3nc3ccccc23)c1,0.27%
3,COc1ccc(S(=O)(=O)NC(C)C(=O)Nc2cccc([N+](=O)[O-])c2)cc1 (stereo unspecified),0.38%
4,CCC[C@@H]1C[C@@]1(CCC)[C@@H](NC(=O)c1ccccc1)c1ccc(C(=O)OC)cc1,9.65% (active)
5,COc1ccccc1-n1c(=S)[nH]c2c(sc(=S)n2-c2ccc(C)cc2C)c1=O,9.12% (active)
6,CCN1CCN(C(=O)CN(C)S(=O)(=O)c2ccc3ccccc3c2)CC1,1.12%
7,O=C(O)C1CCCN(S(=O)(=O)c2cccc3cccnc23)C1 (stereo unspecified),2.19%
8,OC1CSc2nc3ccccc3n2C1 (stereo unspecified),0%
9,O=C(/C=C/c1ccc(Cl)c([N+](=O)[O-])c1)c1cccnc1,1.34%
10,O=C(c1ccc(Cl)cc1)c1cnc(Nc2ccccc2)s1,3.49%
11,COc1ccc(C(=O)Nc2ccc(S(=O)(=O)Nc3onc(C)c3C)cc2)cc1OC,2.49%
12,COc1ccc(-c2noc(-c3cccc(OC)c3OC)n2)cc1OC,8.94% (active)
13,Cc1ccc(-c2nn(-c3ccccc3)cc2/C=C/C(=O)Nc2cccc(S(N)(=O)=O)c2)cc1,4.87%
14,CCN(CC)S(=O)(=O)c1ccc(N(C)CCc2ccc(OC)c(OC)c2)nc1,1.33%
15,CCc1c(C)sc(NC(=O)c2ccc(Br)o2)c1C(=O)OC,9.13% (active)
16,O=c1oc2ccccc2cc1-c1csc(Nc2ccc(O)cc2)n1,11.1% (active)
17,Cc1ccccc1CSCCNC(=O)c1ccc(N(C)S(=O)(=O)c2ccccc2)cc1,14.2% (active)
18,COc1ccc(C)cc1NC(=O)Nc1ccccc1SC,3.85%
19,Cc1ccc2[nH]c(=O)c(CN(CC3COCCO3)C(=O)Nc3ccccc3C)cc2c1 (stereo unspecified),0.63%
20,Cc1cccc(CN2CCN(Cc3cnn(-c4ccccc4F)c3)CC2CCO)n1 (stereo unspecified),-0.13%
21,O=C(CN1CCN(c2nc(-c3ccccc3)cs2)CC1)NCc1ccc2c(c1)OCO2,0.34%
22,CCCCCOc1ccc(CSC2=NCCN2)cc1[N+](=O)[O-],-0.98%
23,CCCC(C(=O)n1nc(C)cc1C)C(NS(=O)(=O)c1ccc(C)cc1)c1ccccc1 (stereo unspecified),11.7% (active)

row,SMILES,inhibition
1,Cc1cc(C2=NNC(=Nc3ccc(S(=O)(=O)N4CCOCC4)cc3)SC2)c(C)n1CC1CCCO1 (stereo unspecified),5.9%
2,CCOC(=O)Cc1cc(=O)[nH]c(=O)[nH]1,-0.76%
3,CC1CCCC(C)N1/N=C/c1ccccc1OC(F)F (stereo unspecified),-0.37%
4,COc1ccc(C(=O)/C=C/Nc2ccccn2)cc1,2.71%
5,NC(=O)COc1ccc(NC(=O)c2ccccc2-c2ccccc2)cc1,0.63%
6,COc1ccccc1Cc1nc(-c2ccc(C)cc2)no1,0%
7,Cc1cccc(C(=O)OCC(=O)Nc2sc3c(c2C#N)CCC3)c1,3.27%
8,COc1cccc(-c2nn(C)c3sc(C(=O)N4CCN(c5ccccc5)CC4)cc23)c1,8.94% (active)
9,COC(=O)[C@H](Cc1ccccc1)NC(=O)[C@@H]1C[C@H]1[C@@H](NC(=O)OCc1ccccc1)c1ccccc1,1.21%
10,CCc1c(C)nc2c(OC)cccc2c1Cl,0.88%
11,COc1ccnc(Oc2ccccc2)n1,2.23%
12,CCOC(=O)CC(=O)CSc1nc(-c2ccccc2)cc(-c2ccc(Cl)cc2)c1C#N,13.1% (active)
13,COC(=O)CCSc1nccn1Cc1ccccc1,3.09%
14,Nc1nc(SCc2ccccc2Cl)n[nH]1,2.44%
15,CCOC(=O)c1sc(/N=C/C2=C(O)CC(C)(C)CC2=O)c(C(=O)OCC)c1C,4.52%
16,CCSc1nc(-c2ccc(OC)cc2)cc(-c2ccc(OC)cc2)c1C#N,6.16%
17,COc1cc(NC(=S)N2CCCC(C)C2)cc(OC)c1OC (stereo unspecified),2.19%
18,COc1cc(-c2nc(-c3ccncc3)no2)cc(OC)c1OC,1.83%
19,Cc1ccc(CN2CCN(Cc3cn(C)nc3-c3ccccc3)CC2CCO)o1 (stereo unspecified),0.52%
20,CCc1ccc(C(=O)OCC(=O)Nc2cccc(S(=O)(=O)NC3=NCCCCC3)c2)cc1,0.26%
21,N#Cc1ccc(-c2ccc(F)cc2)nc1Sc1ccccc1,9.92% (active)
22,COc1ccc(-c2nnc(SCc3cccnc3)o2)cc1,0.36%
23,COc1ccc(CCNc2nc(-c3cccc(NC(C)=O)c3)cs2)cc1OC,-0.26%

row,SMILES,inhibition
1,O=C(c1cccc2ccccc12)N1CCN(c2ccccc2F)CC1,-0.35%
2,COC(=O)c1sc(NC(=O)c2csc3c2CCCC3)nc1C,3.89%
3,CCCCNC(=O)CSc1nc2ccc(NC(=O)CSc3nnc(COc4ccccc4C)n3C)cc2s1,6.51%
4,CCNC(=O)NC(=O)C(C)OC(=O)C1CCN(S(=O)(=O)c2ccccc2F)CC1 (stereo unspecified),-0.96%
5,N/C(=N/O)c1cccn1Cc1ccccc1[N+](=O)[O-],0.13%
6,COC(=O)[C@H](C)[C@H]1C[C@]1(C)[C@H](NC(=O)OCc1ccccc1)c1ccccc1,8.31%
7,COc1ccc(CCN=C2SCC(=O)N2Cc2ccccc2)cc1OC,0.24%
8,N#CC(=C1CCCC1)c1nc(-c2ccc(Cl)cc2)cs1,9.11% (active)
9,COc1cccc(NC(=S)NC(=O)c2c(Cl)c(C)nn2C)c1,8.92% (active)
10,O=C(CCS(=O)(=O)Cc1ccccc1)Nc1ccc2c(c1)OCCO2,3.16%
11,O=C1CCC(CCC(=O)N2CCCC(C(=O)c3ccc(Cl)cc3)C2)=NN1 (stereo unspecified),2.49%
12,CNc1[nH]ncc1[N+](=O)[O-],0.14%
13,CCCC(NS(=O)(=O)c1ccc(OC)cc1)C(=O)O (stereo unspecified),0%
14,O=C(N/N=C/c1ccc([N+](=O)[O-])cc1)C(=O)N1CCCC1,1.52%
15,Cc1ccc(C(=O)N/C(=C\c2ccco2)C(=O)N2CCSCC2)cc1C,-0.85%
16,O=C(OCc1nnc(-c2ccccc2)o1)c1ccc2c(c1)C(=O)N(CCc1ccccc1)C2=O,4.12%
17,CC1Cc2ccccc2N1C(=O)c1cc2sccc2n1Cc1ccccc1 (stereo unspecified),2.9%
18,O=C(Nc1ccccc1C(=O)N1CCCCCC1)c1ccccc1Cl,-0.13%
19,COc1ccc(-c2nc(-c3ccccc3)no2)c(OC)c1,-0.68%
20,CCOC(=O)c1cc2occc2n1CC(=O)NC1CCC(C)CC1 (stereo unspecified),1.74%
21,COc1cccc(NC(=O)NCc2ccc(F)cc2)c1,5.02%
22,CCSc1nc(C)nc2c1oc1ccccc12,3.79%
23,COc1cc(/C=C2/C(=O)ON=C2C)ccc1OCc1ccccc1F,11.4% (active)

row,SMILES,inhibition
1,COc1cccc(-c2nc3cc(C)ccc3o2)c1,2.42%
2,O=C(COC(=O)c1cnccn1)Nc1cccc2ccccc12,-0.14%
3,Nc1ncnc(Nc2cccc(Cl)c2Cl)n1,0.27%
4,Cc1c(CN2CCCCC2)c(O)n(CCO)c(=O)c1C#N,1.68%
5,COC(=O)c1cc2nc(-c3ccccc3)cc(C(F)(F)F)n2n1,4.75%
6,Cc1c(N=Nc2ccc(N(C)C)cc2)c(=O)n(-c2ccccc2)n1C,25.4% (active)
7,O=C(CSCc1ccc(Br)cc1)Nc1ccc(S(=O)(=O)N2CCCCCC2)cc1,19.5% (active)
8,CCOc1ccc2cc(C#N)c(SCC(=O)OC)nc2c1,1.88%
9,O=C(Cc1coc2ccc3ccccc3c12)NCc1cccs1,1.23%
10,CCOC(=O)C1CCCN(C(=O)COc2ccc(N(C)S(=O)(=O)c3ccc(C)cc3)cc2)C1 (stereo unspecified),-0.86%
11,CCn1c(=O)cc(O)c2ccccc21,-0.4%
12,Nc1nc(SCc2ccc([N+](=O)[O-])cc2)c2ncn(C3OC(CO)C(O)C3O)c2n1 (stereo unspecified),1.26%
13,Clc1ccccc1CSc1nnc(-c2ccco2)c(-c2ccco2)n1,16% (active)
14,CNC(=O)c1[nH]cnc1C(=O)N[C@@H](CC(C)C)C(=O)OC(C)(C)C,0.13%
15,Cc1ccc(NC(=O)c2ccn(C(=O)Nc3ccccc3)n2)c(C)c1,1.13%
16,COCCNC(=S)N1CCC(NC(=O)C23CC4CC(CC(C4)C2)C3)CC1,-0.25%
17,CCC(C(=O)OCC(=O)Nc1c(Cl)cc(Cl)cc1Cl)c1ccccc1 (stereo unspecified),12.2% (active)
18,COc1ccc([N+](=O)[O-])cc1NC(=O)c1ccc(N(Cc2ccccc2C)S(C)(=O)=O)cc1,4.39%
19,COc1ccc(CC(=O)NCc2nnc(SCC(=O)Nc3nccs3)n2C)cc1,6.82%
20,COc1ccc(OC)c(CNC(=O)c2cc(=O)[nH]c3ccc(S(=O)(=O)N4CCCC4)cc23)c1,2.57%
21,CN(C)S(=O)(=O)c1ccc(NC(=O)N2CCOCC2)cc1,0.13%
22,O=C(CCC(=O)c1cccs1)NCc1ccccc1,1.52%
